Assay outcomes deposited in PubChem by National Center for Advancing Translational Sciences (NCATS).
This is a sample that favours compounds with a hit; in the whole collection about 5.8% have one here.
PINK1 modulator – PINK1 expression modulation; PINK1 immunofluorescence, high-content cytometry, 24 h; Potency, µM (series often up to 76.6 µM), for the others: at the top dose activation (PINK1 increase), hits mostly activators; 410,000 tested, 0.2% active; active = well fitted activation curve with a large enough effect; inconclusive = small, poorly fitted or top-dose-only effect; cell line not stated here; also: % of control where 0% means no effect; nearly all actives have a fitted effect of over 65% in size
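Compound titrations (5 concentrations, 24 h) on a stable cell line; DMSO and CCCP controls. Endpoint: fixed-cell PINK1 immunofluorescence with mitochondrial, cell and nuclear markers, scanned by microplate cytometer.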
MCF10A rereplic – inducers of DNA re-replication in MCF 10A breast cells | MCF 10A DNA re-replication, Hoechst nuclear intensity, 48 h | Potency, µM (doses to about 46.1 µM), for the others: top-dose activity, positive = re-replication, actives largely listed as activators | 350,000 tested, 2.9% active | AID 624296; also: % of control where 0% means no effect; nearly all actives have a fitted effect of over 50% in size
KB-V1 cytotox – kills drug-selected multidrug resistant KB-V1 cells; KB-V1 MDR cells viability, CellTiter-Glo, 72 h; 400,000 tested, 3.4% active; Potency, µM (titrated, usually from 46.1 µM), most hits filed as cytotoxic; AID 1347076; also: % is scaled to controls: 0 for no effect and ±100 for the full control effect; nearly all actives have a fitted effect of over 60% in size
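qHTS viability screen in drug-selected KB-V1 MDR cells: 72 h compound treatment at 37 degrees C, ATP luminescence end point.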
SW480 rereplic – DNA re-replication induction in SW480 cells | SW480 DNA re-replication, Hoechst DNA content imaging, 48 h | Potency, µM (series often up to 46.1 µM), for the others: at the top dose re-replication activation, most hits filed as activators | 340,000 tested, 1.8% active; also: % of control where 0% means no effect; nearly all actives have a fitted effect of over 55% in size
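First, 250 cells per well were seeded. Next, compound or vehicle (23 nL) was pinned in, plates sat 48 hr at 37 C. Finally Hoechst was added for 40 min before fluorescence scanning.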
KB-3-1 cytotox – KB-3-1 parental cell cytotoxicity; 400,000 tested, 1.4% active; Potency, µM (series often up to 46.1 µM), hits mostly cytotoxic; AID 1347075; KB-3-1 viability, CellTiter-Glo ATP luminescence, 72 h; also: % is scaled to controls: 0 for no effect and ±100 for the full control effect; nearly all actives have a fitted effect of over 60% in size
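Using CellTiter-Glo luminescence, growth of non-resistant KB-3-1 adenocarcinoma cells is assessed 72 h after pin-tool compound addition at 37 °C. Normalized responses across the concentration series yield fitted curves.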
12-LOX inh – ALOX12 (human) lipoxygenase inhibition | AID 1671190 | 580,000 tested, 1.1% active | purified 12hLO, xylenol orange hydroperoxide absorbance | Potency, µM (doses to about 108 µM), for the others: top-dose activity change, negative = inhibition, most hits filed as inhibitors; also: % is scaled to controls: 0 for no effect and ±100 for the full control effect
Target sequence (P18054 whole entry, looked up): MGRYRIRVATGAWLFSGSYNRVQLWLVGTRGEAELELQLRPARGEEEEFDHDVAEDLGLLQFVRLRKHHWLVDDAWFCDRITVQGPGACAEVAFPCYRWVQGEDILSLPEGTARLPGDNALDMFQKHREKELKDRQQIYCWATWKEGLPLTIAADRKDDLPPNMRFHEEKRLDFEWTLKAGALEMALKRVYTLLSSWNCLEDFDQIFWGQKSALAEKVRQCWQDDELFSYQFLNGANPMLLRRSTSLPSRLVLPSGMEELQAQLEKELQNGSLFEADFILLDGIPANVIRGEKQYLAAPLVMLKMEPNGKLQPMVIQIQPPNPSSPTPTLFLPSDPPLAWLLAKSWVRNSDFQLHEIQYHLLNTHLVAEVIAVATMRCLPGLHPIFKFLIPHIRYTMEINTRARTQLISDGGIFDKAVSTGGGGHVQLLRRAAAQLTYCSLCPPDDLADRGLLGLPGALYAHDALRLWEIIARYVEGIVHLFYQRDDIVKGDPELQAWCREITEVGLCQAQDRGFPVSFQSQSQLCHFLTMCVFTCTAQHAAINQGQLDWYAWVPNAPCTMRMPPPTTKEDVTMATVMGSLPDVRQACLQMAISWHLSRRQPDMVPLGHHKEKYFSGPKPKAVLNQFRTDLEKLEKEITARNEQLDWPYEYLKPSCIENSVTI
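Purified human 12hLO at 150 nM in 25 mM Hepes, 0.01% Triton X-100, pH 7.0, preincubated 15 min at room temperature with compound. Reaction started with 40 uM arachidonic acid, 30 min at room temperature. Hydroperoxide measured by Fe-xylenol orange, 573/405 nm absorbance ratio.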
Starred values were filed as active, the others as inactive; i = inactive; ? = inconclusive; nt = no result given; ! = not active in a repeat; [ ] = dose if it differs, or a comment. Unless noted, calls follow the shape of the dose curve; as a rule, active = well fitted curve in the direction sought with a large enough effect; inconclusive = small, poorly fitted or top-dose-only effect, or another doubt; inactive = no such curve, though single readings can be large; an effect the other way counts as inactive or inconclusive. Potency is read from the fitted curve at half-maximal effect.

SMILES	PINK1 modulator	MCF10A rereplic	KB-V1 cytotox	SW480 rereplic	KB-3-1 cytotox	12-LOX inh
Cc1cc(=S)n2cn[nH]c2n1	nt	nt	nt	nt	nt	0.45µM*
CC(NC(=O)CN(C)Cc1nc2ccccc2c(=O)[nH]1)c1ccccc1 (stereo unspecified)	0%	0%	i	-10%	i	3%
CC1CCN(S(=O)(=O)c2ccc(C(=O)Nc3ccccc3-c3nc4ccccc4[nH]3)cc2)CC1	2%	2%	16µM*	1%	?	2%
CCOC(=O)CNC(=O)C(=O)NCC(=O)OCC	nt	nt	nt	nt	nt	-2%
CCCCOc1ccc(-c2cc(C(=O)NNC(=S)NCC)c3ccccc3n2)cc1	2%[38.3 µM]	41%	6.5µM*	4%	7.3µM*	?
Cc1cc(C)n(-c2nc(NC(C)C)nc(NC(C)C)n2)n1	-8%[38.3 µM]	18%	?	2.9µM*	i	11%
CN1c2cc(C(=O)N3CCc4ccccc4C3)ccc2C(=O)N2CCCCC21 (stereo unspecified)	nt	nt	nt	nt	nt	0%
COc1cccc(NC(=O)c2cc(-c3ccco3)nc3ccccc23)c1	21%	3%	?	23%	i	?
CC(C)N1CCc2c(sc(NC(=O)c3ccc(S(=O)(=O)N(C)C4CCCCC4)cc3)c2C(N)=O)C1	2%	nt	nt	nt	nt	?
CC(=O)c1cccc(NC(=O)C(Sc2ccc(C(F)(F)F)cn2)c2ccccc2)c1 (stereo unspecified)	nt	nt	nt	nt	nt	-43%
CC(=O)c1sc(NC(=O)C=C(C)C)nc1C	1%	11%	i	4%	i	-4%
Cc1cccc(Nc2nc(N)nc(CN3CCN(c4ccccc4)CC3)n2)c1	-2%	0%	15µM*	-7%	i	0%
CN(C)S(=O)(=O)c1ccc(NC(=O)/C=C/c2ccccc2Cl)cc1	1%	?	15µM*	16%	i	-13%
Cc1ccc(NC(=O)c2ccccc2OCc2c(C)noc2C)cc1S(=O)(=O)N(C)C	0%	-1%	2.3µM*	1%	i	407%
Cc1oc2cc(OCC(=O)NC3CC3)ccc2c(=O)c1-c1ccc(Cl)cc1	nt	nt	nt	nt	nt	-5%
Fc1cccc(-n2c(SCc3nc4ccccc4o3)nnc2N2CCOCC2)c1	nt	nt	nt	nt	nt	-2%
O=C1CSC2(C(=O)N(Cc3ccccc3F)c3ccccc32)N1c1ccc(F)cc1 (stereo unspecified)	0%	nt	16µM*	nt	?	-6%
CCc1cc(C(=O)Cc2ccc(F)cc2)c(O)cc1O	?	9%	16µM*	-2%	?	?
CCN(CC)CCNc1ccc(C)c2sc3ccc(O)cc3c(=O)c12	-4%	5%	4.6µM*	?	?	?
COc1ccc2c3c(ccc2c1)C(=O)/C(=C/O)CC3	-4%	?	?	12%	i	25µM*
CCC1C2CN(C(C)=O)CC=C2C(C#N)=C(N)C1(C#N)C#N (stereo unspecified)	-1%	0%	i	-24%	i	-4%
CN1CCc2nc(NC(=O)COc3ccc4ccccc4c3)sc2C1	3%	13µM*	?	?	?	-3%
CCN(CC(=O)N1c2ccccc2OCC1c1ccccc1)Cc1nc2cc(Cl)ccc2c(=O)[nH]1 (stereo unspecified)	nt	nt	nt	nt	nt	3%
S=C(NCc1ccco1)Nc1ccc(Cl)c(Cl)c1	25%[38.3 µM]	0%	?	-4%	i	28µM*
COc1ccc(CCNc2nc(C)nc3c2oc2ccccc23)cc1OC	0%	?	16µM*	7%	?	-18%
SMILES	PINK1 modulator	MCF10A rereplic	KB-V1 cytotox	SW480 rereplic	KB-3-1 cytotox	12-LOX inh
COc1cc(CN2CCNC(=O)C2CC(=O)NCCC2=CCCCC2)cc(OC)c1 (stereo unspecified)	-2%	?	?	23%	i	-17%
O=C(Oc1cccc2cccnc12)c1cccs1	-1%	5.2µM*	12µM*	?	?	?
N#Cc1c(NC(=O)CSc2nc3ccccc3s2)sc2c1CCCC2	22%	?	16µM*	-11%	i	-4%
CN(c1ccccc1)S(=O)(=O)c1cccc(NC(=O)COc2cccc([N+](=O)[O-])c2)c1	2%	1%	18µM*	-2%	i	0%
Cc1nc(Nc2ccc(NC(=O)c3cccs3)cc2)cc(N2CCCCC2)n1	nt	nt	nt	nt	nt	-13%
Cc1ccc(-c2c[n+](Cc3ccc(Cl)cc3)c3n2CCC3)cc1	-2%	2%	i	5%	?	98%
O=C(Nc1cccc(F)c1)C1CCN(C(=O)c2ncn3c2COC(c2ccc(F)cc2)C3)CC1 (stereo unspecified)	nt	nt	nt	nt	nt	57%
CCOCC1(C)COc2ccc(C(=O)Nc3ccc(Cl)cc3)cc2N1 (stereo unspecified)	nt	nt	nt	nt	nt	-3%[176 µM]
CCn1ncc(/C=N\NC(=O)COc2cc(C)cc(C)c2)c1C	9%	9%	12µM*	?	?	5%
COc1ccc(OC)c(C(c2nnnn2C2CCCC2)N2CCc3ccccc3C2)c1 (stereo unspecified)	-5%	-1%	16µM*	-3%	?	339%
O=C(N/N=C/c1ccc(-c2ccc([N+](=O)[O-])cc2)o1)[C@H]1C[C@@H]1c1ccccc1	?	23µM*	i	8.2µM*	i	-4%
COC(=O)c1cccc(OC(=O)c2ccccc2Cl)c1	nt	nt	nt	nt	nt	2%
Cc1ccc(C(=O)/C=C/N(C)C)cn1	0%	-1%	i	-6%	i	0%
O=C(Nc1ncc2c(n1)-c1ccccc1CC2)c1cccc(Cl)c1	2%	13µM*	?	?	10µM*	-23%
COc1ccc(-c2cc(C(F)(F)F)n3nc(C(=O)N4CCN5CCCC5C4)cc3n2)cc1OC (stereo unspecified)	2%	12µM*	i	?	i	1%
COc1ccc(NC(=O)CSC2=C(C#N)C(c3ccco3)C(C(=O)Nc3nc4ccccc4s3)=C(C)N2)cc1 (stereo unspecified)	4%	?	i	9.2µM*	?	403%
Cc1csc(CNC(=O)c2nccnc2N)n1	nt	nt	nt	nt	nt	60%
Nc1nc(Cl)nc(NCc2ccccc2)c1[N+](=O)[O-]	nt	nt	nt	nt	nt	-33%
Cc1ccc(C)c(OCCC(=O)N2CCN(S(=O)(=O)c3cccs3)CC2)c1	nt	nt	nt	nt	nt	5%
O=C(NCc1ccccc1CN1CCOCC1)c1nn(-c2ccc(F)cc2)c2c1CCC2	nt	nt	nt	nt	nt	-24%
CCN(CC(=O)Nc1cccc(OC)c1)C(=O)c1cccc(S(=O)(=O)N2CCc3ccccc32)c1	3%	16%	18µM*	1%	?	?
CC(=O)NC1(C)CCCN(Cc2cccc(-c3ccccc3)c2)C1 (stereo unspecified)	nt	nt	nt	nt	nt	4%[176 µM]
